Hits are enriched below; roughly 2.4% of the tested compounds scored in any of these assays.
Arbovirus inh: antivirals against arbovirus infection, primary screen, cell-based, full library, 10K replicate subset; inhibition, % at 10 µM; arbovirus infection cell-based antiviral screen; hit rate 0.37% among 200,000; in the data active means inhibition above about 30%
MEKK2mut PB1 HTS: MEK5 binding signal on mutant MEKK2 PB1, primary screen, biochemical, multiplex bead flow cytometry, Alexa488-MEK5 | percent response, % at 10 µM | Alexa488-MEK5 binding to MEKK2 mutant | hit rate 0.35% among 290,000; in the data active means percent response above about 24%, passing the limit was not always enough
MEKK2wt PB1 HTS: modulators of MEK5 binding to wildtype MEKK2, primary screen, biochemical, multiplex bead flow cytometry, Alexa488-MEK5; Mitogen-activated protein kinase kinase kinase 2 (Homo sapiens), Q9Y2U5; Alexa488-MEK5 binding to MEKK2 WT; actives lie on both sides; binding response (% of control), % at 10 µM; hit rate 1.1% among 290,000; AID 1531, 2009; in the data active means binding response below about 67% or above about 130%
MEKK3 PB1 HTS: modulators of MEKK3-MEK5 PB1 binding, primary screen, biochemical, wildtype MEKK3, multiplex bead flow cytometry, Alexa488-MEK5 | Mitogen-activated protein kinase kinase kinase 3 (Homo sapiens), Q99759 | binding response (% of control), % at 10 µM | hit rate 1.4% among 290,000 | AID 1529, 2009 | bead-based flow cytometry, Alexa488-MEK5 binding to MEKK3; actives lie on both sides; 0 = blocked by unlabeled MEK5, 100 = vehicle;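 active means binding response more than 3 SD above or below the average of its plate-row segment, actives on both sides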;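 further: Alexa488 bead fluorescence after subtracting the streptavidin-only scavenger bead signal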
Target sequence (Q99759 whole entry, looked up): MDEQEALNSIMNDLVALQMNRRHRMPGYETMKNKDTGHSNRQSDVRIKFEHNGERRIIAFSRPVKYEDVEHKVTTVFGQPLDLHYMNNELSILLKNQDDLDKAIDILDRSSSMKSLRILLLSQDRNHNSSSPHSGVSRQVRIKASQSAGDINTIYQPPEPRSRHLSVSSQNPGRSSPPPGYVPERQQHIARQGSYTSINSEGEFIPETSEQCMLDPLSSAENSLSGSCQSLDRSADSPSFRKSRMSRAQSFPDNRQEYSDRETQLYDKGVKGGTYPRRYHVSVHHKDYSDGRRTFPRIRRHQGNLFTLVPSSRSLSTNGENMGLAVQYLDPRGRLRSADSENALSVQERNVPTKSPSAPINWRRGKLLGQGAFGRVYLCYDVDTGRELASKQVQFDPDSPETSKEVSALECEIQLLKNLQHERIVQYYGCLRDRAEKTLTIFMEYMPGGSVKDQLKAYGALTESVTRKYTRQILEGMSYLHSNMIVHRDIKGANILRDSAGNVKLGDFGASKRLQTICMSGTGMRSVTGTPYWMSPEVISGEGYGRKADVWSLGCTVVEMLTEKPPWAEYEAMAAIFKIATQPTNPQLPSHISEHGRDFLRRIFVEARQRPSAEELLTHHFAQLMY
Pf gamet viab: late stage P. falciparum gametocyte viability inhibitors, primary screen, ATP luminescence, HTS; P. falciparum stage V gametocytes, 24 h; inhibition, % at 10.9 µM; hit rate 0.065% among 150,000; AID 743093, 2013;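 active means inhibition above the mean plus 3 SD of compounds within the control limits, set per campaign, cut at about 38% in these data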
MEKK2wt confirm: modulators of MEK5 binding to wildtype MEKK2, confirmation, biochemical, single concentration, multiplex bead flow cytometry. shares compounds with MEKK3 PB1 HTS. Alexa488-MEK5 binding to MEKK2 WT; actives lie on both sides. binding response (% of control), % at 10 µM. hit rate 2.4% among 5,900; in the data active means binding response below about 16% or above about 210%; inactive means in between
MEKK2mut confirm: mutant MEKK2 PB1-MEK5 binding signal retest – biochemical, single concentration, multiplex bead flow cytometry, confirmation. hit rate 2% among 5,900. percent response, % at 10 µM. shares compounds with MEKK3 PB1 HTS. Alexa488-MEK5 binding to MEKK2 mutant; in the data active means percent response mostly above about 71%, no sharp cut-off; inactive means mostly below about 38%;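 further: higher means compound restores mutant binding toward wildtype level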
MEKK3-MEK5 inh: MEKK3 wild-type PB1 binding to MEK5, inhibitors, confirmation, biochemical, bead multiplex flow cytometry, single concentration, wildtype; shares compounds with MEKK3 PB1 HTS; Alexa488-MEK5 binding to MEKK3; hits give low values; binding response (% of control), % at 10 µM; hit rate 1.8% among 5,900;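 active means binding response below 72% of control, or above a set upper limit, though filed actives all read lower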
Numbers stand for hits; 0 = inactive; - = no result given; ! = repeats disagree; [ ] = another dose, or the depositor's remark.

SMILES | Arbovirus inh | MEKK2mut PB1 HTS | MEKK2wt PB1 HTS | MEKK3 PB1 HTS | Pf gamet viab | MEKK2wt confirm | MEKK2mut confirm | MEKK3-MEK5 inh
CC1CCC(NC(=O)C2CCN(c3c4c(nc5ncnn35)CCC4)CC2)CC1 (centres undefined) | - | 0 | 0 | 0 | - | - | - | -
C[C@H]1COc2c(C3(N)CC3)c(F)cc3c(=O)c(C(=O)O)cn1c23 | 0 | 0 | 0 | 0 | - | - | - | -
Cc1nc([N+](=O)[O-])c(Br)n1CC(=O)c1ccccc1 | 0 | 0 | 0 | 0 | 0 | - | - | -
CCNc1ccc(C(=O)N/N=C/c2c(C)nn(-c3ccccc3)c2N2CCCC2)cc1[N+](=O)[O-] | 0 | 0 | 0 | 138 | 0 | 0 | 0 | 0
Brc1ccc2ncnc(NCc3ccco3)c2c1 | 0 | 0 | 0 | 0 | 0 | - | - | -
CCCCCNCc1ccc(Cl)cc1 | 0 | 0 | 0 | 0 | 0 | - | - | -
Cc1ccnc(SCC(=O)N2CCN(c3ccccc3)CC2)n1 | 0 | 0 | 0 | 0 | 0 | - | - | -
CC(=O)c1cccc(OCc2cc(C(=O)N3C[C@@H](C)O[C@@H](C)C3)no2)c1 | - | 0 | 0 | 0 | - | - | - | -
COc1ccc(C(=O)NCc2nnc(SCC(=O)Nc3ccccc3F)o2)cc1 | 0 | 0 | 3.0[inhibitor] | 3.0[inhibitor] | 0 | 0 | 0 | 0
CCCCn1c(SCC(=O)N2CCOCC2)nnc1-c1ccoc1C | 0 | 0 | 0 | 128 | - | 0 | 0 | 0
COc1ccc(CCNCc2cc3ccc(C)cc3[nH]c2=O)cc1OC | - | 0 | 0 | 0 | - | - | - | -
Cc1csc2ncnc(NC3CCN(Cc4ccccc4)CC3)c12 | - | 0 | 0 | 0 | 0 | - | - | -
Cc1cnc(=O)[nH]c1SCc1ccc([N+](=O)[O-])cc1 | - | 0 | 0 | 0 | - | - | - | -
Cc1nn(CC(=O)Nc2ccc(Cl)cn2)c(C)c1Br | 0 | 0 | 0 | 0 | 0 | - | - | -
CCN1C(=O)CC(NC2CCN(C(=O)c3ccc(F)cc3)CC2)C1=O (centres undefined) | - | 0 | 0 | 0 | - | - | - | -
O=C(C[n+]1cc(-c2ccccc2)n2c1CCCCC2)c1ccc(Cl)cc1 | 0 | 0 | 142 | 0 | 0 | 0 | 0 | 0
Cc1ccc(S(=O)(=O)N2CC(O)CC2C(=O)O)cc1 (centres undefined) | - | 0 | 0 | 0 | - | - | - | -
COc1ccc2c(c1)c(C(=O)N/N=C/c1ccc(OC)c(OC)c1)c(C)n2C | 0 | 0 | 0 | 152 | - | 0 | 0 | 0
Cc1cccc(N2C(=O)C(Oc3ccc(Cl)cc3Cl)C2C(=O)O)c1C (centres undefined) | 0 | 0 | 0 | 139 | - | 0 | 0 | 0
CC1(C)CC(C)(O)N(Cc2ccccc2)C(=S)N1 (centres undefined) | 0 | 0 | 0 | 133 | 0 | 0 | 0 | 0
COc1ccc(C2CC(c3cccs3)=NN2C(=O)CSc2nc3ccccc3s2)cc1 (centres undefined) | 0 | 0 | 0 | 130 | - | 0 | 0 | 0
O=C(Cn1cnc2c(nnn2Cc2ccc(Cl)cc2)c1=O)N1CCCc2ccccc21 | 0 | 0 | 0 | 69[inhibitor] | 0 | 0 | 0 | 0
Cc1cc(NC(=O)c2sc(Nc3cccc(C(F)(F)F)c3)nc2N)no1 | 0 | 0 | 0 | 140 | - | 0 | 0 | 0
O=C(O)c1sccc1S(=O)(=O)N1CCN(c2ccc(C(F)(F)F)cn2)CC1 | - | 0 | 0 | 0 | 0 | - | - | -
CCN1C(c2ccccc2)=C(c2ccccc2)S/C1=C/C=C1\SC(=S)N(C)C1=O | 0 | 0 | -7.0 | 37[inhibitor] | - | 0 | 0 | 51
SMILES | Arbovirus inh | MEKK2mut PB1 HTS | MEKK2wt PB1 HTS | MEKK3 PB1 HTS | Pf gamet viab | MEKK2wt confirm | MEKK2mut confirm | MEKK3-MEK5 inh
O=C(O)CC/C(=N\Nc1ccc([N+](=O)[O-])cc1)c1ccccc1 | - | 0 | 0 | 0 | 0 | - | - | -
O=C1CC(c2cccc(Oc3ccccc3)c2)NC(=O)N1 (centres undefined) | 0 | 0 | -1.0[inhibitor] | 0.0[inhibitor] | 0 | 0 | 0 | 0
COc1ccc(CN2CCN(C(=O)Cn3nc(C(=O)O)c4ccccc4c3=O)CC2)cc1F | - | 0 | 0 | 0 | - | - | - | -
CC1=C(C(N)=O)C(c2ccccc2)n2nc(-c3ccncc3)nc2N1 (centres undefined) | 0 | 0 | 0 | 0 | - | - | - | -
Cn1c(C(=O)NCCCN2CCN(c3ccccc3F)CC2)cc2c(=O)[nH]c3ccccc3c21 | 0 | 0 | 148 | 0 | - | 0 | 0 | 0
CN(C)CCCN(C(=O)CCc1ccccc1)c1nc2ccc(Cl)cc2s1 | 0 | 0 | 164 | 0 | - | 0 | 0 | 0
Cc1ccc2nc(N(CCCN(C)C)C(=O)CCc3ccccc3)sc2c1 | 0 | 0 | 0 | 139 | 0 | 0 | 0 | 0
COc1cc2c(-c3ccccc3)c(C)oc2cc1/C=N/NC(N)=S | - | - | - | - | 0 | - | - | -
Cc1ccc(N(C)C(=O)CCS(=O)(=O)c2cc3c(cc2Cl)NC(=O)CO3)cc1 | - | 0 | 0 | 0 | - | - | - | -
COc1cc(C(=S)N2CCOCC2)cc(OC)c1O | - | 0 | 0 | 42[inhibitor] | 0 | 0 | 0 | 0
CC(=O)Nc1ccc(S(=O)(=O)N2CCN(c3nc(NC4CCCC4)c4ccccc4n3)CC2)cc1 | 0 | 0 | 163 | 0 | - | 0 | 0 | 0
CSC1=NC2(C[C@H]2c2ccccc2)C(=O)N1C (some centres undefined) | - | - | - | - | 0 | - | - | -
CC(C)C(=O)N=C1SC2CS(=O)(=O)CC2N1Cc1ccccc1 (centres undefined) | 0 | 0 | 0 | 0 | 0 | - | - | -
CC(C)=CC(=O)N1CCCc2ccccc21 | 0 | 0 | 0 | 0 | - | - | - | -
CN(C)CCCN(C(=O)COc1ccc(Cl)cc1)c1nc2cc3c(cc2s1)OCO3 | - | 35 | 179 | 0 | - | 0 | 0 | 0
Cc1ccc(NS(=O)(=O)c2cc(NC(=O)c3ccc4c(c3)NC(=O)CS4)ccc2Cl)c(C)c1 | 0 | 0 | 0 | 0 | 0 | - | - | -
Cc1[nH]n(-c2ccc([N+](=O)[O-])cc2)c(=O)c1C=NCCc1ccc(S(N)(=O)=O)cc1 | 0 | 0 | 0 | 0 | 0 | - | - | -
CCO/N=C(/c1nonc1N)N1CCN(c2ccc([N+](=O)[O-])cc2)CC1 | 0 | 0 | 0 | 129 | - | 0 | 0 | 0
COc1ccc(S(=O)(=O)N2CCNC(=O)C2)cc1Br | 0 | - | - | - | 0 | - | - | -
O=[N+]([O-])c1ccc(O)c(C(C#Cc2ccccc2)N2CCOCC2)c1 (centres undefined) | - | 0 | 0 | 67.0[inhibitor] | 0 | 0 | 0 | 0
